From PubChem
SARS PLpro yeast – blocks SARS-CoV papain-like protease in a yeast assay; S. cerevisiae expressing SARS-CoV PLpro, growth rescue; 330,000 tested, 0.19% active; Potency, µM (highest dose often 32.9 µM), for the others: at the top dose activity, positive = growth rescue, usual class: activators; calls by dose curve; also: potency is read from the fitted curve at half-maximal effect; 0% is about no effect; nearly all actives have a fitted effect of over 55% in size
Shiga toxin inh – inhibitors of Shiga toxin in Vero cells. Vero cells, Shiga toxin protein synthesis inhibition reporter. inhibition, % at 38.7 µM. 290,000 tested, 9.2% active; in the data active = inhibition mostly above about 28%, no sharp cut-off; inactive = mostly below about 43%; also: 0% is about no effect
CHX counter – counter-screen for Shiga toxin inhibitors: cycloheximide protein synthesis inhibition; max response, %; AID 2314; cell reporter, cycloheximide protein synthesis inhibition counterscreen; 300,000 tested, 12% active; in the data active = max response mostly above about 13%, no sharp cut-off; inactive = mostly below about 14%; also: read at 38.3 µM for the half of the compounds with a filed dose; 0% is about no effect
AMA1 RON2 block – disrupts binding of P. falciparum AMA1 to RON2; AlphaScreen AMA1-biotinylated RON2 peptide binding; Potency, µM (titrated, usually from 58.2 µM), for inactives: at the highest dose activity change, negative = inhibition, hits mostly inhibitors; 360,000 tested, 0.2% active;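 also: potency is read from the fitted curve at half-maximal effect; 0% = vehicle wells and -100% = peptide control; nearly all actives have a fitted effect of over 45% in size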
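AMA1 (3D7) with his tag at 25 nM final met compounds first, then biotinylated RON2 peptide at 25 nM; detection used donor plus acceptor beads, 10 µg/mL apiece, read by AlphaScreen after 30 min at room temperature.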
Pf growth 48h – P. falciparum growth inhibition at 48 hours (one generation). 310,000 tested, 5.9% active. P. falciparum luciferase growth in erythrocytes, 48 h. Potency, µM (titrated, usually from 28.7 µM), for inactives: top-dose activity change, negative = inhibition, actives largely listed as inhibitors; also: potency is read from the fitted curve at half-maximal effect; % is scaled to controls: 0 for no effect and ±100 for the full control effect
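Luminescence readout; reporter = integrated firefly luciferase in P. falciparum. RBC culture at 2% hematocrit, 0.1% parasitemia final, 37 C/5% CO2; decreased signal taken as growth inhibition.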
Pf growth 96h – P. falciparum growth inhibition at 96 hour, primary screen for plastid delayed-death inhibitors | Potency, µM (titrated, usually from 28.7 µM), for inactives: at the highest dose activity change, negative = inhibition, actives largely listed as inhibitors | 320,000 tested, 6.9% active | P. falciparum luciferase reporter growth, 96 h; also: potency is read from the fitted curve at half-maximal effect; % is scaled to controls: 0 for no effect and ±100 for the full control effect
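Readout is luminescence from an integrated firefly luciferase in P. falciparum. Red cells, 2% hematocrit and 0.05% parasitemia final, were cultured with compound through two parasite generations (96 hours) at 37 C, 5% CO2.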
Active calls of the source: *; i = inactive; u = inconclusive; x = not tested or not shown; [ ] = dose if it differs, or a comment. A selection: hits, their analogues and other compounds. The true share with any hit is near 19%. Unless noted, calls follow the shape of the dose curve; as a rule, active = well fitted curve in the direction sought with a large enough effect; inconclusive = small, poorly fitted or top-dose-only effect, or another doubt; inactive = no such curve, though single readings can be large; an effect the other way counts as inactive or inconclusive.

SMILES | SARS PLpro yeast | Shiga toxin inh | CHX counter | AMA1 RON2 block | Pf growth 48h | Pf growth 96h
CN1CCN(c2ccc(S(C)(=O)=O)cc2[N+](=O)[O-])CC1 | 2.2% | 1.9 | -2.2 | -2.1% | 6.3% | 11.7µM*
O/N=C/c1ccc(OCc2ccccc2F)c(Cl)c1 | -20.0% | 52.5* | 51.8* | -4.0% | 300.2% | 121.8%
COc1ccc2[nH]c3c(=O)n(N)c(C)nc3c2c1 | -4.8% | 13.8 | 8.9 | 7.5% | 23.4% | 52.2%
c1ccc(N=Nc2cn[nH]c2-c2ccco2)cc1 | -4.6% | 27.6 | 25.4 | -29.5% | i | 51.7%
CCN(CC)c1ccc(NC(=O)COC(=O)/C=C/c2nc3ccccc3s2)cc1 | 14.4% | 65.8 | 13.7* | u | 18.6% | 16.4%
Nc1ccc2nc(Cc3ccccc3)[nH]c2c1 | 0.7% | 24.5 | 20.8 | 7.7% | 9.28µM* | 10.4µM*
O=C1c2oc3ccc(Cl)cc3c(=O)c2C(c2cccc(Br)c2)N1CCO (stereo not drawn) | -1.3% | 8.4 | -3.3 | -0.2% | 11.7µM* | 0.7%[5.75 µM]
O=C(CCN1CCCCC1)Nc1cccc(Cl)c1 | 1.1% | -16.9 | -1.7 | -2.3% | x | u
CCCNC(=S)N1CCC(NC(=O)C2CCCCC2)CC1 | 3.1% | 23.9 | -8.3 | 3.0% | 24.0% | 47.9%
CCOC(=O)CSc1nc2c(sc(=S)n2-c2ccccc2OC)c(=O)n1Cc1ccco1 | 16.5% | -2.5 | -1.8 | -24.4% | u | 8.7%
COc1ccccc1CCNC(=O)c1c(N)[nH]c(C(=O)c2ccccc2)c1-c1ccc(Br)cc1 | x | x | x | 33.0% | x | x
CC(C)(CN1CCNCC1)NS(=O)(=O)c1ccc(Cl)cc1 | -7.8% | x | x | 1.5% | 9.28µM* | u
O=C(CCN1CCN(Cc2ccccc2)CC1)NNC(=O)Nc1cccc(Cl)c1 | -2.8% | -6.4 | 7.2 | 72.1% | u | 156.0%
O=C(O)c1ccc2c(c1)C(=O)N([C@H](Cc1ccc(-c3ccccc3)cc1)C(=O)O)C2=O | -13.7% | -10.1 | -0.5 | x | u | -0.1%
CCc1nc2ccc(C(=O)Nc3cccc(OCC(=O)N(C)C)c3)cn2c1N(C)C(=O)c1ccncc1 | x | x | x | -0.9% | x | x
Cc1ccc(SC[C@H](Cc2ccccc2)N2CC[C@@H](C)CCC2=O)cc1 | -9.7% | -8.9 | -3.3 | 3.0% | u | u
CCN(CC)c1ccc(NC(=O)c2ccc3c(c2)c(C)c(C)n3C)cc1 | -8.2% | 9.9 | 7.8 | 7.94µM* | u | u
CCc1noc2c1/C(=N\O)CC(c1ccccc1)C2 (stereo not drawn) | -1.6% | 31.6 | 18.4 | 4.9% | 8.28µM* | 84.8%
CCCOc1ccc(N2CC(C(=O)NC3=NCCS3)CC2=O)cc1 (stereo not drawn) | 2.2% | 32.5 | 7.8 | -5.5% | 5.0% | u
Cc1c(N=C/C=C2\N(C)c3ccccc3C2(C)C)c(=O)n(-c2ccccc2)n1C | -0.7% | -5.3 | -1.4 | -6.6% | 6.2% | 4.15µM*
CC(C)NC(=O)C1(C)CCN1C(=O)c1cccc(F)c1 (stereo not drawn) | x | x | x | -0.7% | x | x
COc1cc(C=NNc2ccccc2)ccc1OC(=O)c1ccccc1 | x | x | x | -1.8% | x | x
CN(C)C(=O)CSc1ccc(S(=O)(=O)N2CCCC2)cn1 | -1.0% | x | x | -2.2% | u | -0.7%
CC(C)CN(C(=O)CSc1nn(-c2ccc(Cl)cc2)c(=S)s1)C1CCS(=O)(=O)C1 (stereo not drawn) | u | -12.8 | -4.2 | 35.0%[11.6 µM] | 8.28µM* | u
CCN(CC)C1=C(Cl)C(=O)C(Cl)C12OCCO2 (stereo not drawn) | 1.0% | -4.7 | 7.5 | -9.0% | 14.7µM* | -6.5%
SMILES | SARS PLpro yeast | Shiga toxin inh | CHX counter | AMA1 RON2 block | Pf growth 48h | Pf growth 96h
Cc1cccc(-c2nnc(SCc3cc(=O)[nH]c4ccccc34)n2C)c1 | 2.5% | 7.7 | -4.0 | 19.4% | 13.1µM* | u
Brc1ccc(/C=C/C=N/Nc2nc3ccccc3s2)cc1 | -10.1% | 49.1* | 18.8 | 83.2% | 61.6% | 58.8%
CCSc1nnc(NC(=O)c2ccco2)s1 | -13.3% | 27.1* | 22.7* | 1.1% | 134.8% | 48.7%
COc1ccc(OCC(=O)N2c3ccc(C)cc3C3CN(C)CCC32)cc1 (stereo not drawn) | 2.4% | -2.8 | 6.9 | 5.9% | 0.0% | -9.2%
COC(=O)C1CCN(C(=O)/C=C/c2ccc(OC)cc2)CC1 | 7.8% | 93.1 | 49.2* | -16.1% | 165.6% | x
OC1(c2ccc(Br)cc2)CN(c2ccccc2)C2=[N+]1CCS2 (stereo not drawn) | 1.1% | -21.2 | -1.1 | -17.3% | u | u
Cc1[nH]c2ccc(Br)cc2c(=O)c1CN1CCCCCC1 | 1.0% | -7.3 | -6.4 | 0.0% | 10.4µM* | 63.7%
CC(NC(=O)CN1CCN(S(=O)(=O)c2ccc(Br)cc2)CC1)c1ccccc1 (stereo not drawn) | -2.8% | x | x | -7.1% | u | -5.3%
O=C(/C=C/c1ccc(Cl)cc1)N1CCN(CCN2C(=O)c3cccc4cccc(c34)C2=O)CC1 | x | x | x | -14.8% | x | x
CNC(=S)Nc1ccc([N+](=O)[O-])c(C)c1 | 0.7% | 30.1 | 1.0 | 1.4% | 17.9% | 73.3%[5.75 µM]
O=C(NCCOc1ccccc1F)c1ccc2c(=O)n3c(nc2c1)CCC3 | 2.4% | x | x | 50.9% | 215.5% | 302.5%
Cc1ccc(S(=O)(=O)/C(C#N)=C/c2c(N3CCOCC3)nc3c(C)cccn3c2=O)cc1 | -1.7% | -6.2 | 1.5 | -8.2% | 2.08µM* | -12.9%
COc1ccc(N2C(=S)NC3N2C(=S)NC3(C)c2ccccc2)cc1 (stereo not drawn) | -0.1% | 55.6* | 36.8* | 64.5% | 224.2% | 110.2%
Cc1cccc(C(=O)N=c2sccn2C)c1[N+](=O)[O-] | -9.7% | 74.1* | 50.4* | -7.5% | 70.8% | 68.6%
COc1ccc(CN2C(=O)CN(S(C)(=O)=O)CC2(C)C(=O)NCc2ccccc2)cc1OC (stereo not drawn) | x | x | x | 3.7% | x | x
CC(C)N(C(=O)CSc1ccc(S(=O)(=O)N2CCCCC2)cn1)c1ccccc1 | 0.4% | x | x | -12.5% | 8.28µM* | u
CCOC(=O)C1=C(N)n2c(s/c(=C\c3ccco3)c2=O)=C(C(=O)OC(C)C)C1c1ccco1 (stereo not drawn) | -20.7% | 8.7 | -2.0 | u | 2.94µM* | u
CC(Sc1nnc2ccccn12)C(N)=O (stereo not drawn) | -2.6% | -2.7 | -0.1 | -9.0% | u | 18.5%
CC(NC(=O)Cc1ccc(S(=O)(=O)N2CCCCC2)cc1)c1ccccc1 (stereo not drawn) | 2.0% | x | x | -3.5% | 11.7µM* | 8.28µM*
O=C(Nc1ccc2c(c1)CCC2)c1ccccc1 | -58.7% | 48.3* | 30.6* | 2.9% | 24.4% | -72.5%
O=C(CNC(=O)c1ccc(Br)cc1)c1ccc(Br)cc1 | 0.2% | 27.3 | 0.6 | 28.2% | 25.9% | u
CN1CCN(c2ccc(S(=O)(=O)C(F)(F)F)cc2[N+](=O)[O-])CC1 | 21.0% | 22.8 | -2.0 | 13.0% | 16.2% | u
O=C(O)CC(=O)Nc1cc(Cl)ccc1O | 5.5% | -3.5 | -6.1 | 3.3% | x | 6.4%
CCC(C)c1ccc(OCC(=O)Nc2ccc3c(c2)C(=O)NC3=O)cc1 (stereo not drawn) | -5.9% | -2.6 | -3.1 | -0.3% | 1.0% | u
O=c1c(Oc2ccccc2Br)c(C(F)(F)F)oc2c(CN3CCCC3)c(O)ccc12 | -7.7% | 15.8 | -4.4 | u | 10.4µM* | 2.08µM*
CCCOC(=O)c1ccc(NC(=O)COC)cc1 | -5.2% | 49.8* | 30.4 | 0.8% | x | 99.0%
CCOC(=O)N/N=C/c1cn(CCCOc2ccc(C)cc2)c2ccccc12 | 0.0% | 42.4* | 63.6* | 7.2% | 33.2% | -27.4%
